Data reported in PubChem BioAssay AID1347076 (National Center for Advancing Translational Sciences (NCATS), 2019).
About 13,000 (3.2%) of roughly 400,000 compounds were called active. Roughly 18% stayed inconclusive and do not appear here. The sample as a whole holds a higher share of actives than the screen did. A number with no mark means an inactive call. The call rests on the fitted dose curve; in most records, active means well fitted cell-killing curve with a large enough effect; inconclusive means small, poorly fitted or top-dose-only effect, or effect the other way; inactive means flat fitted curve, though single readings scatter.

assay: qHTS assay for MDR1-selective chemotherapeutics: Primary screen using the drug-selected MDR subline cells KB-V1; conditions: KB-V1 MDR cells viability, CellTiter-Glo, 72 h; series mostly up to 46.1 µM; activity change, negative = cytotoxicity: at the top concentration; further: nearly all actives have a fitted effect of over 60% in size
Procedure, shortened: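 Following 72 h at 37 degrees C with compound, KB-V1 cell viability was read by CellTiter-Glo luminescence, medium being phenol-red-free DMEM plus 10% FBS; concentration-response parameters came from normalized, curve-fitted qHTS data.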
On the % scale 0 is the no-effect control and ±100 the full control effect; potency means the concentration at half of the fitted maximal effect.

SMILES	Potency	activity change, negative = cytotoxicity
CCOC(=O)[C@]12CCC=C1N(Cc1ccco1)C(=O)[C@H](CC(=O)N1CCSCC1)C2	–	-25.8%
O=C(COc1ccc(S(=O)(=O)N2CCCC2)cc1[N+](=O)[O-])N1CCCCC1	–	-20.5%
NS(=O)(=O)c1ccc(CNC(=O)c2cc(S(=O)(=O)N3CCOCC3)ccc2N2CCCC2)cc1	–	8%
O=C(NCc1ccc(Cl)cc1)NCc1ccc(Cl)cc1	–	9.02%
Nc1cc(C(F)(F)F)ccc1N1CCOCC1	20.6 µM (active)	–
COC(C(=O)Nc1ccc(C(C)=O)cc1)c1ccccc1 (stereo not drawn)	–	-10.6%
CN(Cc1ccccc1)C(=O)CCS(=O)(=O)c1cc(Br)cc2c1N(C(=O)C1CC1)CC2	–	-12.9%
Cc1ccc(NS(=O)(=O)c2ccc3c(c2)oc(=O)n3C)c(C)c1	–	-3.35%
CCN(CC)c1ncnc2c1ncn2[C@H]1CN(Cc2cccs2)C[C@@H](CO)O1	–	1.22%
COc1ccc(C(C(O)C(=O)c2c[nH]c3ccccc23)N2CCN(c3ccccc3)CC2)cc1 (stereo not drawn)	–	-8.03%
Cc1ccc(S(=O)(=O)N2CCN(c3ccccc3)CC2)cc1C	–	-13.5%
COc1cccc(CC(=O)N2CCCC(CCC(=O)N3CCN(c4ccccn4)CC3)C2)c1 (stereo not drawn)	–	-10.8%
COc1ccccc1CCNC(=O)c1cnccn1	16.4 µM (active)	–
Cc1ccc(S(=O)(=O)N[C@H](CO)C(C)C)cc1	–	-2.47%
CSCC(NS(=O)(=O)c1ccc(C)cc1)C(=O)O (stereo not drawn)	–	0.292%
CC(C)(O)C#Cc1ccc(CN2CCC(CO)(CCc3ccccc3)CC2)cc1	–	-12.5%
O=C(COC(=O)Cc1ccc(Cl)cc1Cl)NCc1ccco1	–	12.7%
CCCC1=Nc2cc(C(=O)NCc3ccco3)ccc2Sc2ccccc21	4.11 µM (active)	–
C[C@H](CO)N1C[C@H](C)[C@@H](CN(C)S(=O)(=O)c2ccc(Oc3ccccc3)cc2)OCc2cn(nn2)CCCC1=O	–	9.08%
Cc1noc(C)c1S(=O)(=O)Nc1cc(C(F)(F)F)ccc1N1CCOCC1	–	-15.2%
COC(=O)c1ccccc1SC1CC(=O)N(c2cccc(C)c2)C1=O (stereo not drawn)	–	-2.53%
Cc1ccn(CC(=O)NC2CCCN(Cc3ccccc3F)C2)n1 (stereo not drawn)	–	-2.26%
COc1ccc(/C=C/c2ccccn2)cc1OC	–	-2.57%
COc1ccccc1N1CCN(Cc2ccc(OC)c3ccccc23)CC1	16.4 µM (active)	–
CC(=O)c1c(Nc2ccccc2)sc(C(=O)c2ccccc2)c1C	3.66 µM (active)	–
COc1ccccc1CNC(=O)NCc1noc2ccc(C)cc12	–	0%

SMILES	Potency	activity change, negative = cytotoxicity
CCN(CC)c1nc(C#N)nc(OC)n1	–	-5.8%
Cn1c(=O)[nH]c(=O)c2c1nc(Br)n2CCCCSc1nc2ccccc2o1	–	-10.4%
CC1CCCC(C)N1C(=O)COC(=O)c1ccccc1C(=O)c1ccccc1 (stereo not drawn)	–	-3.83%
CC(NC(=S)NNS(=O)(=O)c1ccc(C(C)(C)C)cc1)c1ccccc1 (stereo not drawn)	–	-6.37%
CC1CCN(c2ccc3c(c2)S(=O)(=O)c2cc(C(=O)O)ccc2C3=O)CC1	–	-17.6%
COC(C(=O)NCc1ccccc1C)c1ccccc1 (stereo not drawn)	–	-24.3%
Cc1ccc2[nH]c(=O)c(COC(=O)c3ccccn3)cc2c1	16.4 µM (active)	–
O=C(OC12CC3CC(CC(C3)C1)C2)c1ccc(NCc2cc(O)ccc2O)cc1	14.6 µM (active)	–
CNC[C@H]1OCc2cnnn2CCCC(=O)N([C@H](C)CO)C[C@@H]1C	–	-19.9%
COc1ccc(/C=C2\SC(=S)N(CCC(=O)N3CCOCC3)C2=O)cc1OC	–	12.8%
COc1ccc(-n2c(SC)nc3sc4c(c3c2=O)CCN(C(C)=O)C4)cc1	–	-5.53%
COc1cccc(/C=C/C(=O)Nc2ccc3c(c2)OCCO3)c1	–	-8.07%
CC1(C)CC(=O)C=C(c2ccc(COC(=O)c3cc(F)cc(F)c3)cc2)C1=O	–	-6.38%
Cc1cc(C)c2nc3nc(C)cc(C)c3c(N)c2c1	18.4 µM (active)	–
CCOC(=O)c1c(C)[nH]c(C(=O)OCC(=O)N2CCCC2=O)c1C	–	7.52%
CC(C)OC(=O)c1ccc(NCc2cc(O)ccc2O)cc1Cl	–	-6.71%
Cc1nn(CC(=O)NCCc2ccccc2)c(=O)c2c1sc1ccccc12	–	-11.2%
CCOc1cc(N2CCOCC2)c(OCC)cc1NC(=O)COc1cccc2cccnc12	5.17 µM (active)	–
CCN(c1ccc2c(c1)OCO2)S(=O)(=O)c1cc(Br)cc2c1N(C(=O)C1CC1)CC2	5.17 µM (active)	–
COc1cccc(OCCOc2cccc(/C=N/n3cnnc3)c2)c1	18.4 µM (active)	–
Cc1ccc(S(=O)(=O)N[C@H]2CCC[C@@H]2O)cc1	–	2.83%
O=C1NC[C@H](CCCCN2C[C@H](Cc3ccc(O)cc3)N(CCc3ccccc3)C(=O)C2=O)N(CCc2ccccc2)C1=O	–	1.54%
COc1cccc(CNS(=O)(=O)c2ccc3c(c2)CC(C)N3C(C)=O)c1 (stereo not drawn)	–	-12.7%
COCCCNC(=O)CNC(=S)N(Cc1cc(OC)c(OC)c(OC)c1)C1CCCC1	20.6 µM (active)	–
CCc1nc2nc(C)cc(Nc3ccc(F)c(Cl)c3)n2n1	–	1.62%
Cc1ccc(S(=O)(=O)N(c2cccc(C)c2)C2CCS(=O)(=O)C2)cc1 (stereo not drawn)	16.4 µM (active)	–

SMILES	Potency	activity change, negative = cytotoxicity
CCOC(=O)N1CCN(C(=O)c2ccc(S(=O)(=O)Nc3cccc(C(F)(F)F)c3)cc2)CC1	–	-0.0688%
O=C(NNC1=NCCC1)c1cccc(S(=O)(=O)N2CCCCC2)c1	–	0.111%
O=C(NC1CC1)c1cccc(Br)c1	–	7.99%
O=C1CCC(C(=O)OCC(=O)Nc2ccc(OC(F)F)cc2)=NN1	–	27.2%
CCOc1ncccc1C(=O)OCC(=O)N1c2ccccc2CC1C (stereo not drawn)	–	2.4%
COC(=O)c1cc(NC(=O)c2cc(C(C)(C)C)nn2Cc2cccc(C)c2)ccc1N1CCOCC1	8.2 µM (active)	–
CCc1nnc2c3ccccc3nc(N3CCN(c4ccc(C)cc4C)CC3)n12	inactive	–
CCOC(=O)N1CCN(C(=O)C[C@@H]2C[C@@]3(C(=O)OC)CCCCC=C3N(CCC3=CCCCC3)C2=O)CC1	–	0%
COc1cc2c3c(c1)/C(=C1/SC(=S)NC1=O)C(=O)N3C(C)(C)C=C2C	9.2 µM (active)	–
CC(C)CNC(=O)C(=O)NCC(c1ccc2c(c1)OCO2)N1CCOCC1 (stereo not drawn)	–	8.13%
O=C(Nc1cccc(OCC(=O)N2CCOCC2)c1)C1CCCCC1	–	14.1%
Cc1ccc(-c2csc3nnc(SCC(=O)NCc4ccco4)n23)cc1	9.2 µM (active)	–
Cc1nc(CNS(=O)(=O)c2ccc(Oc3ccccc3)cc2)cs1	8.2 µM (active)	–
Cc1ccc(S(=O)(=O)N2CCN(C(=O)COC(=O)c3c(C)noc3C)CC2)c(C)c1	–	-4.54%
Cc1nn(C)c2c1c(C(F)(F)F)cc(=O)n2C(C)C(=O)NCc1ccc(Cl)cc1 (stereo not drawn)	–	4.71%
N=C1C(c2nc3ccccc3s2)=C(O)CN1NC(=O)c1ccc([N+](=O)[O-])cc1	18.4 µM (active)	–
CC(=O)c1nn(-c2ccc(C)cc2)cc1C(=O)c1cccc(Br)c1	–	3.34%
CC1(C2CC2)NC(=O)N(CC(=O)N2CCN(c3ccccc3F)CC2)C1=O (stereo not drawn)	–	-20.2%
Cc1ccc(S(=O)(=O)c2c(N)n(C)c3nc4ccccc4nc23)cc1	–	-1.9%
COc1cc(/C=C2\Oc3ccc(C#Cc4ccc(O)cc4)cc3C2=O)cc(OC)c1	7.31 µM (active)	–
CCCCOC(=O)/C(C#N)=C/c1ccc(-c2cccc(C(F)(F)F)c2)o1	–	9.63%
O=C(Nc1nnc([C@H]2C[C@H](O)[C@@H](CO)O2)s1)c1cccc(Cl)c1	–	16.6%
CCOC(=O)C1(C)CCCN(C(=O)c2cccc(Cl)c2)C1 (stereo not drawn)	–	-11.5%
COc1cc(C(=O)NCCc2csc3nc(-c4ccccc4C)nn23)cc(OC)c1OC	–	5.16%
COc1ccc(CN2C(=O)C(CC(=O)NCc3cccc4ccccc34)CC(C(=O)N3CCOCC3)=C2C)cc1 (stereo not drawn)	–	4.5%
CC(C)n1ncc2c(C(=O)NCc3ccccc3CN(C)C)cc(C3CC3)nc21	–	28.4%

SMILES	Potency	activity change, negative = cytotoxicity
Cc1ccc(S(=O)(=O)N(CCc2ccccc2)c2ccc3c(c2)C2CC3CCN2C(=O)OCc2ccccc2)cc1 (stereo not drawn)	–	-9.87%
CCN1C(=O)[C@@H]2[C@@H]3CN(S(=O)(=O)c4ccccc4C)[C@@H](c4ccc(Cl)cc4)[C@@H]3C(=O)C[C@@H]2C1=O	–	3.41%
c1ccc2c(CSCc3nc4ccccc4[nH]3)cccc2c1	20.6 µM (active)	–
COC(=O)C[C@@H]1C=C[C@@H](NC(=O)c2ccc3c(c2)OCO3)[C@@H](CO)O1	–	2.17%
Cc1cc(C(=O)OCC(=O)N2C(C)CCCC2C)c2ccccc2n1 (stereo not drawn)	–	-17.1%
COc1ccccc1CC(=O)Nc1ccc(F)cc1F	–	0.422%
CCOC(=O)[C@]12CCC=C1N(Cc1ccccc1)C(=O)[C@H](CC(=O)N1CCCC1)C2	–	-9.13%
Cc1nnc(C)n1-c1ccc(C(=O)Nc2cccc(Br)c2)cc1	–	7.83%
Cc1cccc(C(=O)Nc2ccccc2N2CCN(c3ccc(F)cc3)CC2)c1	–	-30.1%
CCC1=Nc2cc(C(=O)NCCN3CCCC3)ccc2Sc2ccc(C)cc21	–	3.17%
Cc1ccc(C(=O)NC2CCN(C(=O)Nc3ccc(F)cc3)CC2)cc1	–	0%
S=C(Nc1ccc(Br)cc1Cl)NC1CCN(Cc2ccccc2)CC1	11.6 µM (active)	–
CCCC(=O)N1CCN(c2nc3c(OC)ccc(C)c3s2)CC1	–	-4.94%
CSc1cccc(NC(=O)CSc2ccccc2)c1	–	-4.26%
O=C(CNS(=O)(=O)c1ccccc1)N1CCN(C(=O)c2ccco2)CC1	–	6.15%
O=c1[nH]c(CN2CCN(S(=O)(=O)c3ccc4c(c3)OCCO4)CC2)nc2sc3c(c12)CCCC3	–	1.37%
Cc1ccc(C)c2sc(NC(=O)c3ccc(S(=O)(=O)N4CCCC4)cc3)nc12	–	8.13%
O=C(CCSc1ccccc1)N1CCN(c2ccccc2F)CC1	–	-18.4%
Cc1nnc(-c2ccc(Oc3ccc(C)c(C)c3)c([N+](=O)[O-])c2)o1	14.6 µM (active)	–
Cc1ccc2c(c1)c1c(c(=O)n(-c3ccccc3)c(=O)n1CC(=O)c1ccc(Cl)cc1)n2C	–	-17.9%
CCCNC(=O)C1(C)CCN1C(=O)C1(c2ccccc2)CC1 (stereo not drawn)	–	-1.84%
Cc1cc2oc(=O)cc(CN(C)Cc3ccccc3)c2cc1Cl	–	0.451%
O=C(c1ccccc1)N1CCN(c2cc(-c3ccccc3)nc3cc(-c4cccc(Cl)c4)nn23)CC1	–	-14.3%
CCCCCNC(=O)C1C(=O)Nc2ccccc2C(=O)N1C(C)(C)C (stereo not drawn)	–	-14.7%
CCN(CC)C(=O)CSc1nnc(CNc2ccc(F)cc2)n1Cc1ccco1	–	-7.12%
